Test results as given in PubChem BioAssay.
Calls of active or inactive are those of the source.

Legend:
[1] = biological target: Albumin (Bos taurus) (UniProt P02769); assay: bovine serum albumin binders on microarray, profiling panel, artefact control for SMM control protein annotation, biochemical, small-molecule microarray, Alexa647 label, 635/667 nm fluorescence (AID 1118); conditions: BSA-A647 binding, fluorescence 635 nm, higher = more signal;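 note: score merges 667 nm emission intensity and signal-to-noise per printed compound spot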
[2] = small-molecule microarray binders of probe aXIP, primary screen, biochemical, NeuroSMM set, 635/667 nm fluorescence (AID 1119); conditions: higher = more signal, called active from +8 up or from −8 down;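 note: probe is the protein aXip251-270 applied at 1 µg/mL to compound-printed slides; binding of probe to printed compounds measured as 667 nm fluorescence plus signal to noise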
[3] = small-molecule binders of probe aNOTCH3, primary screen, biochemical, small-molecule microarray, 635/667 nm fluorescence (AID 1120); conditions: higher = more signal;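 note: probe is a biotin-tagged antibody raised against NOTCH3 rather than NOTCH3 protein; score merges spot fluorescence near 667 nm with spot signal to noise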
[4] = small-molecule binders of probe aNOTCH2, primary screen, biochemical, small-molecule microarray, 635/667 nm fluorescence (AID 1121); conditions: higher = more signal;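 note: score merges feature fluorescence read at 667 nm with its signal to noise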
[5] = biological target: Carbonic anhydrase 2 (Homo sapiens) (UniProt P00918); assay: CAII small-molecule binders, profiling panel, biochemical, small-molecule microarray, Alexa647-labelled CAII (AID 1122); conditions: CAII-A647 binding fluorescence, higher = more signal
[6] = COS7 lysate on small-molecule microarray, probe aHis, 635 nm (AID 1123); conditions: COS7 cell lysate, fluorescence, higher = more signal;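 note: z-score combines 667nm fluorescence intensity with signal-to-noise per printed compound spot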
[7] = compound binding in COS7 lysate, probe aLAP1, primary screen, cell lysate, small-molecule microarray (AID 1124); conditions: probe aLAP1, fluorescence, higher = more signal;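 note: lysate comes from COS7 cells expressing LAP1 and is applied at 0.3 µg/mL; score merges spot fluorescence near 667 nm with signal-to-noise over triplicate slides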
[8] = test system: Sam68 (KHDRBS1); assay: Sam68 small-molecule binders, primary screen, biochemical, small-molecule microarray, 635 nm fluorescence (AID 1125); conditions: small-molecule microarray binding, higher = more signal;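 note: score merges 667 nm channel intensity with signal to noise over triplicate slides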
[9] = test system: Chordin-like protein 2 (CHRDL2); assay: CHRDL2 small-molecule binders, primary screen, biochemical, small-molecule microarray, 635 nm fluorescence (AID 1126); conditions: small-molecule microarray binding, fluorescence 635 nm; higher = more signal;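 note: printed compound slides probed with Chrdl2 protein at 4 µg/mL for 1 h at 4 C; score merges 667 nm emission intensity with signal to noise over three replicate slides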
[10] = biological target: Concanavalin-A (Canavalia ensiformis) (UniProt P02866); assay: ConA small-molecule binders, primary screen, artefact control for SMM control protein annotation, biochemical, small-molecule microarray, Alexa647 label, 635 nm (AID 1127); conditions: ConA-A647 binding fluorescence, higher = more signal;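 note: z combines 667 nm emission intensity with signal-to-noise across three replicate slides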
[11] = anti-His antibody binders, primary screen, artefact control for SMM control protein annotation, biochemical, small-molecule microarray, 635 nm fluorescence (AID 1128); conditions: anti-His Alexa647 antibody binding, higher = more signal;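 note: score merges feature fluorescence with signal-to-noise for each printed compound spot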
[12] = test system: Human papillomavirus type 1a E7 protein (residues 1-88); assay: HPV1a E7 small-molecule binders, primary screen, biochemical, small-molecule microarray, residues 1-88, 635 nm (AID 1129); conditions: small-molecule microarray binding, fluorescence 635 nm; higher = more signal
[13] = biological target: Focal adhesion kinase 1 (Homo sapiens) (UniProt Q05397); assay: small-molecule microarray binders of FAK, primary screen, biochemical, 635/667 nm fluorescence, BSA, DTT (AID 1130); conditions: PTK2 binding, 635 nm fluorescence, higher = more signal;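 note: composite of spot emission at 667 nm and signal to noise over triplicate slides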
[14] = test system: Fibrinogen (Alexa647-labelled); assay: fibrinogen binders on compound microarrays, profiling panel, artefact control for SMM control-protein annotation, biochemical, small-molecule microarray, 635/667 nm fluorescence (AID 1131); conditions: fibrinogen-A647 binding fluorescence, higher = more signal;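 note: z-score merges 667 nm fluorescence with per-spot signal-to-noise over triplicate slides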
[15] = biological target: Follistatin (Homo sapiens) (UniProt P19883); assay: follistatin binders on small-molecule microarrays, primary screen, biochemical, small-molecule microarray, 635/667 nm fluorescence (AID 1132); conditions: FST binding, 635 nm fluorescence, higher = more signal
[16] = biological target: Fibroblast growth factor 2 (Homo sapiens) (UniProt P09038); assay: FGF2 binders on small-molecule microarrays, primary screen, biochemical, small-molecule microarray, 635/667 nm fluorescence (AID 1133); conditions: small-molecule microarray binding, FGF2, fluorescence 635/667; higher = more signal
[17] = mitochondrial membrane potential change in A549 cells, profiling panel, cell-based, JC-1 fluorescence, basal, 24 h, 100 nL (AID 1138); conditions: higher = more signal;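 note: A549 lung adenocarcinoma cells under basal conditions with no added stimulus; test concentration not given here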
[18] = test system: Lefty1; assay: Lefty1 binders on small-molecule microarrays, primary screen, biochemical, small-molecule microarray, 635/667 nm fluorescence (AID 1139); conditions: small-molecule microarray binding, fluorescence 635/667; higher = more signal
[19] = test system: wheat germ agglutinin (Triticum aestivum), Alexa647-labelled; assay: wheat germ agglutinin binders on compound microarrays, profiling panel, artefact control for SMM control-protein annotation, biochemical, small-molecule microarray, 635/667 nm fluorescence (AID 1140); conditions: WGA-A647 binding, 635 nm fluorescence, higher = more signal;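 note: score merges 667 nm feature emission with signal to noise over triplicate slides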
[20] = biological target: Luciferin 4-monooxygenase (Photinus pyralis) (UniProt P08659); assay: firefly luciferase enzyme inhibitors, primary screen, biochemical, luminescence, purified enzyme, 2006 set (AID 1141); conditions: SteadyGlo luminescence, 30 min, higher = more signal, called active from +8 up or from −8 down;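 note: cell-free assay with purified firefly luciferase at 100 ng per well in PBS; test concentration not given here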
Luciferin 4-monooxygenase (Photinus pyralis), sequence (P08659 whole entry, looked up): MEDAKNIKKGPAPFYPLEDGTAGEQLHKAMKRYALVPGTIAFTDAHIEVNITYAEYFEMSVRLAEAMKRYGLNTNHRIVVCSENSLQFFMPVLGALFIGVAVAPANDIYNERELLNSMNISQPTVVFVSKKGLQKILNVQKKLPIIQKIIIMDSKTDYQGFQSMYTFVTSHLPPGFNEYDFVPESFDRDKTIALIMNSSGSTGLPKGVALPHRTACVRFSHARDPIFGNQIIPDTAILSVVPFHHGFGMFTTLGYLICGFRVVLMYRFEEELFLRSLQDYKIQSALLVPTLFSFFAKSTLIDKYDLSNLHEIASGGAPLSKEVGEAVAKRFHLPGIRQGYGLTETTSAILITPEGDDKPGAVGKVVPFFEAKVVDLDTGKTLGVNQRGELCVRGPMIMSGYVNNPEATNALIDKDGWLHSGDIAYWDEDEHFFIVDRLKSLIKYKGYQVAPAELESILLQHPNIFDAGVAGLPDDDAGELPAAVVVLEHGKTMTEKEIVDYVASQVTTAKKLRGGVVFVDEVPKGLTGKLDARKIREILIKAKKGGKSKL

Albumin (Bos taurus), sequence (P02769 whole entry, looked up): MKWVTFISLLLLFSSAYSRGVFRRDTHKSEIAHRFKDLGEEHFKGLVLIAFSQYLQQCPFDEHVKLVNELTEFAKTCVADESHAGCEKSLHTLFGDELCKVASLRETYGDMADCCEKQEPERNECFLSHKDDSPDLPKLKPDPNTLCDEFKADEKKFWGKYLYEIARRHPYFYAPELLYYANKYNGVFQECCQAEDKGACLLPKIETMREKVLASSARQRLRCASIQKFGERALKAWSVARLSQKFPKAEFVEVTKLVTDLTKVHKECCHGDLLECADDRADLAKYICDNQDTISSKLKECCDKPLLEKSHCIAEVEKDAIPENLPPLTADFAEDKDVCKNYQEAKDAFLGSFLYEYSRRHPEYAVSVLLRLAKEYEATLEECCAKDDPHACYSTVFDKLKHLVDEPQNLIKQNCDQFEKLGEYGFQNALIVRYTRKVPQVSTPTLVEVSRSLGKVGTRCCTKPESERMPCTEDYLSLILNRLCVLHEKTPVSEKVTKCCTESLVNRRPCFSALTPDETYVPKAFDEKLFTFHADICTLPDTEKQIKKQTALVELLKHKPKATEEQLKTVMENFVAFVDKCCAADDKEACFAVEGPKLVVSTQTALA
Focal adhesion kinase 1 (Homo sapiens), sequence (Q05397 whole entry, looked up): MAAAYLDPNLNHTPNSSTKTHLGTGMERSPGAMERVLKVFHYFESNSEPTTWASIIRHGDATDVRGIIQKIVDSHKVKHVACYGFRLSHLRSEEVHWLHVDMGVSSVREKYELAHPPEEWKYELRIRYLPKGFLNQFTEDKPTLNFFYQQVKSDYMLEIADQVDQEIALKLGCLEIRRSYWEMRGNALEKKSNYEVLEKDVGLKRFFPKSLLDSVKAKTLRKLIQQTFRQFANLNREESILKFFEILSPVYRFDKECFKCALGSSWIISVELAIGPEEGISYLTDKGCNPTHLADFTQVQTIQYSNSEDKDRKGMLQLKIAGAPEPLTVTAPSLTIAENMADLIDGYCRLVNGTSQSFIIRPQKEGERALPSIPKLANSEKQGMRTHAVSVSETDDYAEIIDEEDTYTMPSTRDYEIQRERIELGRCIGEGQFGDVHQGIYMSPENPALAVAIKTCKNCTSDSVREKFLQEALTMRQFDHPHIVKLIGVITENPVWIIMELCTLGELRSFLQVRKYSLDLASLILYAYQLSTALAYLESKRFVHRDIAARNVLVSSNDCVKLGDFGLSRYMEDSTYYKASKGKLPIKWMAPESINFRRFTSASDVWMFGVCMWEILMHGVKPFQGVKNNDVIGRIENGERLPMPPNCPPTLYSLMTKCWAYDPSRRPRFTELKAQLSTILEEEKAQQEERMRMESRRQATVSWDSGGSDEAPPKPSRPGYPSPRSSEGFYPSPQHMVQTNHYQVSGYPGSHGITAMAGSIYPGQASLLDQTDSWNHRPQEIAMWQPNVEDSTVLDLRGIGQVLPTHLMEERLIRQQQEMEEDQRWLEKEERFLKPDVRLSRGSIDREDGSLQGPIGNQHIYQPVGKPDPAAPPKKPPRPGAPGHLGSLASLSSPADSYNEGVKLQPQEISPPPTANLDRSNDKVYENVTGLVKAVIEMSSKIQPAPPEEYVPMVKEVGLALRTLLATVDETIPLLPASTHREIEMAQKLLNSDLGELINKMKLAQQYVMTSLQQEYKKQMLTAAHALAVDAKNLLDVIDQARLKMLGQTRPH
Fibroblast growth factor 2 (Homo sapiens), sequence (P09038 whole entry, looked up): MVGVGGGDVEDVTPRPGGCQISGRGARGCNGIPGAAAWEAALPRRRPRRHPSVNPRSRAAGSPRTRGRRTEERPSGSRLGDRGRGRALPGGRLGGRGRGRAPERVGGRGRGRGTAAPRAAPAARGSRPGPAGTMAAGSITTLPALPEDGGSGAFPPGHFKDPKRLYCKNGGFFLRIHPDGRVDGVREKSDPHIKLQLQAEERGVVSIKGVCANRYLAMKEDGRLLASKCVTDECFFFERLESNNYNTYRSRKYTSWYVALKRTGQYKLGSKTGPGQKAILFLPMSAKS
Follistatin (Homo sapiens), sequence (P19883 whole entry, looked up): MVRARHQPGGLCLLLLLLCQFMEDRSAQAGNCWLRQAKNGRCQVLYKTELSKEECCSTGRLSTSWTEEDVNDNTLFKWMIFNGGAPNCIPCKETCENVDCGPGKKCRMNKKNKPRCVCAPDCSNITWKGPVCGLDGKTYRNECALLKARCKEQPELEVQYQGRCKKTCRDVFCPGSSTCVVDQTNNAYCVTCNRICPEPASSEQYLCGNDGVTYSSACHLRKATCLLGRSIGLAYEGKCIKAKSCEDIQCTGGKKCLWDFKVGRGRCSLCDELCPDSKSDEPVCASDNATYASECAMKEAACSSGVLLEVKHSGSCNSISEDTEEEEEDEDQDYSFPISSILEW
Concanavalin-A (Canavalia ensiformis), sequence (P02866 whole entry, looked up): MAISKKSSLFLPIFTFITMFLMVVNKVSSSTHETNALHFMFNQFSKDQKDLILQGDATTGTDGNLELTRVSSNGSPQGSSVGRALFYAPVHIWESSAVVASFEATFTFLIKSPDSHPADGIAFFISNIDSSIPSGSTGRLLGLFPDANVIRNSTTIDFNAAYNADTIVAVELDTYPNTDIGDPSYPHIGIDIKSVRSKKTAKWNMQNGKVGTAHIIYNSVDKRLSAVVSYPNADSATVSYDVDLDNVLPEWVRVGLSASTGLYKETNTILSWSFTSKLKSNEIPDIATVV

SMILES	composite z-score [1]	composite Z-score [2]	composite z-score [3]	composite z-score [4]	composite z-score [5]	composite z-score [6]	composite z-score [7]	composite z-score [8]	composite z-score [9]	composite z-score [10]	composite z-score [11]	composite z-score [12]	composite z-score [13]	composite z-score [14]	composite z-score [15]	composite z-score [16]	z-score [17]	composite z-score [18]	composite z-score [19]	z-score [20]
CC(C)(C)OC(=O)CC[C@@]1(C(=O)N2CCCCC2)N=C(c2ccc(OCCCO)cc2)O[C@@H]1c1ccccc1	0.962	-0.317 (inactive)	0.372	-0.0659	0.781	2.59	0.796	1.29	-0.409	0.719	1.87	1.25	0.744	1.02	1.09	1.04	1.09	0.501	1.27	-1.73 (inactive)
NC(=O)[C@@]1(Cc2ccccc2)N=C(c2ccc(OCCCO)cc2)O[C@H]1c1ccccc1	0.852	0.546 (inactive)	0.0276	0.0247	0.721	3.05	0.593	0.572	-0.643	0.737	3.01	0.614	0.0867	0.648	0.62	0.686	0.184	-0.846	1.3	-1 (inactive)
CS(=O)(=O)CCOC(=O)C1=CC(CCCO)=CC(C2CC2)N(Cc2cc3c(cc2Br)OCO3)C=C1C(=O)OCCS(C)(=O)=O (stereo not given)	0.741	-0.289 (inactive)	-0.0573	-0.0322	0.774	0.88	0.495	0.531	0.45	0.544	1.97	0.419	-0.0438	1.01	1.18	0.198	1.29	0.477	1.15	-0.395 (inactive)
[N-]=[N+]=NCc1ccccc1[C@H]1OC(c2ccc(OCCCO)cc2)=N[C@@]1(Cc1ccccc1)C(=O)N1CCCCC1	0.515	-0.34 (inactive)	0.234	-0.133	0.591	2.32	0.284	1.29	-0.237	1.08	0.777	1.23	0.795	1	1.45	1.52	0.779	0.944	0.834	0.486 (inactive)
CCCCN1CC=CC23O[C@@H]4C=CCOC(=O)[C@@H]4[C@H]2C(=O)N(CCCCCCO)[C@@H]3C1=O (stereo not given in full)	-0.469	0.998 (inactive)	-0.182	-0.187	0.95	-0.275	0.456	-0.821	-1.83	-1.24	-0.818	-0.544	0.717	-2.1	-1.55	-0.802	0.00246	-1.25	-1.24	-0.419 (inactive)
COc1ccc(-c2cc3c(c(Cc4ccccc4)n2)[Si](C(C)C)(C(C)C)OC3)cn1	-0.832	0.168 (inactive)	0.0596	-0.155	-0.272	-0.0385	-0.124	-0.0817	0.21	-0.739	-0.356	-0.875	-0.0985	-0.827	-0.108	-0.328	-0.687	-0.0455	-0.351	0.892 (inactive)
COc1ccc(CCNC(=O)[C@@]2(c3ccc([N+](=O)[O-])cc3)CC(=O)N(CC34CC5CC(CC(C5)C3)C4)[C@@H]2c2ccc(CO)cc2I)cc1	-0.367	-0.355 (inactive)	-0.332	-0.214	0.0976	2.27	0.283	0.925	0.394	0.834	1.35	1.17	0.458	0.478	1.39	1.37	-1.36	0.881	0.913	0.641 (inactive)
O=C1NC(=O)C2C1C=CC(C(O)C=Cc1ccc([N+](=O)[O-])cc1)N2Nc1ccc(Cl)cc1Cl (stereo not given)	0.89	0.541 (inactive)	0.405	0.39	0.76	2.07	1.01	0.756	0.397	0.76	1.72	1.11	0.0716	0.646	1.04	-0.18	0.408	-0.443	0.957	-3.39 (inactive)
C=C[C@H](C)[C@@H](OC(=O)Nc1ccc(SC)cc1)c1ccc(O)c2ccccc12	0.0219	-0.552 (inactive)	0.0636	-0.0928	0.609	1.84	0.188	1.32	1.13	1.02	3.14	1.24	0.183	0.294	1.37	1.54	-1.7	1.1	0.108	-2.61 (inactive)
COC(=O)[C@@]1(Cc2ccc(OC)cc2)[C@H]2c3cc(C(=O)N4CCCC4)n(Cc4nc5ccccc5[nH]4)c3C[C@H]2CN1C(=O)c1ccccc1	1.08	0.234 (inactive)	0.537	0.013	0.78	3.39	1.13	1.32	-0.45	0.174	2.01	1.24	1.64	1.05	0.979	-0.202	1.92	-0.47	1.14	1.53 (inactive)
